Laboratory results as given in PubChem BioAssay AID1159580 (chemical genetic matrix, 2015).
The whole screen tested about 5,500 compounds, of which about 2,000 (36%) were called active. About 18% were inconclusive and are not listed. Rule as the data show it: active = normalized growth mostly below about 0.91 (no sharp cut-off); inconclusive = no clear call, values can overlap the other calls; inactive = mostly above about 0.92. The list shows a part of the results.

Test: chemical genetic growth profiling, strain panel (AID 1159580);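 also: tested at 20 µM; growth read once vehicle control cultures reached saturation at 30 °C; 1 = growth at the plate median or of vehicle wells; lower values mean less growth of the strain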
Details: S. cerevisiae deletion strains, growth OD

Measured: normalized growth

N[C@@H](C(=O)O)c1ccccc1
inactive: locus YAL013W, strain DEP1, stronger effect = lower value 1 | locus YBR229C, strain ROT2, stronger effect = lower value 1 | locus YDL101C, strain DUN1, stronger effect = lower value 1.01 | locus YDR150W, strain NUM1, stronger effect = lower value 0.997 | locus YEL061C, strain CIN8, stronger effect = lower value 1 | locus YGR078C, strain PAC10, stronger effect = lower value 0.998 | locus YHR030C, strain SLT2, stronger effect = lower value 0.927 | locus YHR087W, strain rtc3, stronger effect = lower value 0.998 | locus YJR043C, strain POL32, stronger effect = lower value 1.01 | locus YJR075W, strain HOC1, stronger effect = lower value 0.992 | locus YLR039C, strain RIC1, stronger effect = lower value 0.981 | locus YLR058C, strain SHM2 (second series), stronger effect = lower value 0.992 | locus YLR085C, strain ARP6, stronger effect = lower value 1.04 | locus YLR262C, strain YPT6, stronger effect = lower value 0.954 | locus YML094W, strain GIM5, stronger effect = lower value 1.03 | locus YMR219W, strain ESC1, stronger effect = lower value 1 | locus YMR263W, strain SAP30, stronger effect = lower value 0.987 | locus YNL128W, strain TEP1, stronger effect = lower value 0.985 | locus YNL153C, strain GIM3, stronger effect = lower value 0.999 | locus YNL298W, strain CLA4 (second series), stronger effect = lower value 1.02 | locus YNL322C, strain KRE1, stronger effect = lower value 1.01 | locus YNR030W, strain Alg12, stronger effect = lower value 1.03 | locus YPL055C, strain LGE1, stronger effect = lower value 0.996 | locus YPL241C, strain CIN2, stronger effect = lower value 1.02 | locus YPR135W, strain CTF4, stronger effect = lower value 0.974
